The values below come from PubChem BioAssay AID2012 (Sanford-Burnham Center for Chemical Genomics, 2009).

In this assay the target is Eukaryotic translation initiation factor 4H (Homo sapiens) (UniProt Q15056). The assay is described as follows: eIF4H binding inhibition – biochemical, uHTS, fluorescence polarization, translation initiation inhibitor project, primary screen (AID 2012).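 Further: calls also rest on retests at 20 µM and on dose response follow-up.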 Conditions: eIF4H fluorescence polarization binding assay, stronger effect = higher value.

Molecules are shown by their SMILES. The whole screen tested about 290,000 compounds, of which about 2,700 (0.93%) were called active. The sample holds actives, similar compounds and a random draw of the others, so the mix is not that of the screen. How the calls were made is not given here.

Turning to `COc1ccc(Nc2ccc([N+](=O)[O-])cn2)cn1`, the inhibition (commonly the relative decrease from the control value, in per cent) (at 35 µM) is 82% (inactive) and the inhibition (confirmation average, at 20 µM) is 20.1%.
The matching figures for `O=C1CCCC(O)=C1N=Nc1ccc2ncsc2c1`: 69.2% (active) and 94.3%.
As to `O=C(/C=C/c1ccc2c(c1)OCO2)NCc1cn2cc(Cl)ccc2n1`, the inhibition (at 35 µM) is -3.3% (active) and the inhibition (confirmation average, at 20 µM) was 76.4%.
With `Cc1cccn2c(=O)c3cc(C(=O)NCC4CCCO4)c(=N)n(Cc4ccc(F)cc4)c3nc12` (stereo unspecified), the inhibition (at 35 µM) was -14.9% (inactive).
Take `Cc1ccnc2nc(C(=O)Nc3nnc(-c4ccccc4)o3)nn12`: the inhibition (at 35 µM) was 79.8% (active) and the inhibition (confirmation average, at 20 µM) is 77.1%.
As to `COc1ccc(C(C)NC(=S)NC2CCCCC2)cc1OC` (stereo unspecified), the inhibition (at 35 µM) is -7.9% (inactive).
On the same count and under the same terms, next, `Cc1nc2ccccc2c(=O)n1Cc1ccc([N+](=O)[O-])cc1`: -6.2% (inactive).
As to `COc1ccccc1-n1c(-c2cc(-c3ccco3)[nH]n2)n[nH]c1=S`, the inhibition by setting is: (at 35 µM) 58% (active); (confirmation average, at 20 µM) 74%.
Take `COc1ccc(CCNC(=O)C(=O)NCC2OCCN2S(=O)(=O)c2cccs2)cc1OC` (stereo unspecified): the inhibition (at 35 µM) is -4.1% (inactive).
Same read-out and setting: next, `Cc1ccc(S(=O)(=O)N2CCC(C)CC2)cc1C(=O)NCc1ccccn1`: -2.5% (inactive).
On the same count and under the same terms, next, `COC(=O)c1sccc1NC(=O)c1ccc(Cl)cc1`: -1.7% (inactive).
On the same count and under the same terms, the result for `C=CCOc1cccc(CNCc2cccnc2)c1` reads 10.5% (inactive).
For `Cc1ccc(C(=O)c2coc3ccc(O)c(CN(C)C)c23)cc1`, the inhibition (at 35 µM) is -10.3% (inactive).
Consider `Cn1c(=O)c2ccccc2n(CC(=O)Nc2ccc3c(c2)OCCO3)c1=O`, for which the inhibition (at 35 µM) was -5.6% (inactive).
Still for that read-out and setting: the result for `C=CCn1c(=O)c(C(=O)Nc2ncccc2O)c(O)c2ccccc21` reads 22% (inactive); that for `Cc1c(CCC(=O)O)c(=O)oc2cc3occ(-c4ccccc4)c3cc12`, 14.4% (inactive); that for `O=[N+]([O-])c1cc(Cl)cc(/C=N/NC(=S)Nc2cc(S(=O)(=O)N3CCOCC3)ccc2Cl)c1O`, 89.6% (active).
In the case of `CCCCc1nc2cc(C(=O)N3CCCCC3CCO)ccc2o1` (stereo unspecified), the inhibition (at 35 µM) was -1.1% (inactive).
Still for that read-out and setting: the result for `O=C(N/N=C\C1CC=CCC1)c1ccc(Br)o1` (stereo unspecified) reads -1.2% (inactive); that for `O=C(NC1CCCC1)C(c1ccc(Cl)cc1)N(C(=O)c1csnn1)C1CC1` (stereo unspecified), -6.1% (inactive).
On the same count and under the same terms, next, `CCCOc1ccc(/C=N/NC(=O)C2CC2)c(OCCC)c1`: -12.1% (inactive); `O=C(c1cc(=O)c2ccccc2o1)N1CCN(c2ccccc2)CC1`: 1.2% (inactive); `O=C(NC1CCC(O)CC1)c1ccccc1OCc1ccc(F)cc1` (stereo unspecified): 4.1% (inactive).
Take `CCN1CCN(CCNC(=O)c2ccc(/C=C3/Sc4ccccc4N(Cc4cccc(C)c4)C3=O)cc2)CC1`: the inhibition is -0.9% (active) (at 35 µM) and 95.1% (confirmation average, at 20 µM).
For the compound `C/C(=N\NC(=O)CC(C)C)c1c(C(F)(F)F)[nH]n(-c2nc3ccccc3s2)c1=O`, the inhibition (at 35 µM) is -5.6% (inactive).
Same read-out and setting: next, `CC(/C=N/NC(=O)c1ccncc1)=C\c1ccco1`: 25.2% (inactive); `COc1ccc(Nc2nc(=O)[nH]nc2C)cc1`: 3.5% (inactive).
The same measure, in the same setting: next, `Cc1cccc(C(=O)NC(=S)N(C)C2CCCCC2)c1`: -8.7% (inactive).
`O=C(NCc1ccccn1)c1ccc2nc(-c3ccco3)c(-c3ccco3)nc2c1`: under “at 35 µM”, the inhibition was 97% (active).
Turning to `O=C(Nc1ccccc1)/C(=C\c1ccco1)NC(=O)c1ccco1`, where the note is “at 35 µM”, the inhibition was 26.2% (inactive).
Same read-out and setting: the result for `O=C(CN1C(=O)c2cccnc2Oc2ccc(Cl)cc21)Nc1ccc(F)cc1` reads -8.2% (inactive).
On the same count and under the same terms, the result for `COc1ccc(N(CC(=O)NCCSCc2cccc(Cl)c2)S(C)(=O)=O)cc1` reads -10.9% (inactive).
On the same count and under the same terms, the result for `O=C(Nc1ccc(S(=O)(=O)Nc2ccccn2)cc1)c1ccccc1` reads -9.1% (inactive).
In the case of `CCN(CC)c1ccc(/C=N/Nc2nc(C)cc(C)n2)c(O)c1`, the inhibition is, setting by setting: (at 35 µM) 83.3% (active); (confirmation average, at 20 µM) 87.6%.
Turning to `COc1ccc(S(=O)(=O)N2CCOC2CNC(=O)C(=O)NCc2ccncc2)cc1C` (stereo unspecified), the inhibition (at 35 µM) was -2.1% (inactive).
The same measure, in the same setting: next, `O=S(=O)(Nc1cccc(-n2cnnn2)c1)c1cnc(Cl)c(Cl)c1`: -5.5% (inactive); `Cc1cc(C)c2c(-c3ccc(F)cc3)c(C#N)c(=O)n(C)c2n1`: -1.8% (inactive).
`COc1ccccc1NC(=O)CSc1nnc(C)n1CC1CCCO1` (stereo unspecified): the inhibition (at 35 µM) was -1.3% (inactive).
Still for that read-out and setting: next, `COc1ccc(NC(=O)CCN2C(=O)/C(=C/c3ccc4c(c3)OCO4)SC2=S)cc1`: 5.7% (inactive); `CC(=O)Nc1ccc(NC(=O)c2sc3nc4c(c(-c5ccc(C)cc5)c3c2N)CCC4)cc1`: -0.5% (inactive); `O=C(CN1CCCC1)N1CCN(c2ccccc2)CC1`: -11.2% (inactive).
On the same count and under the same terms, the result for `C=CCNc1nnc(C)c2ccccc12` reads -4.9% (inactive); that for `CN(CC(=O)Nc1c(Cl)cccc1Cl)C(=O)CNC(=O)C1CCCCC1`, -8.8% (inactive); that for `Cc1cccc(NC(=O)/C(=C\c2ccco2)NC(=O)c2ccccc2)c1`, 57.6% (active).
Same read-out and setting: the result for `Fc1ccccc1N=C1Nc2cccc3cccc1c23` reads -3.8% (inactive); that for `COc1ccc(CCN(C)C(=O)C23CC4CC(CC(Cl)(C4)C2)C3)cc1OC`, -16.6% (inactive).
For the compound `O=C(NCCCn1ccnc1)C(=O)NCC1OCCN1S(=O)(=O)c1cc(F)ccc1F` (stereo unspecified), for the setting “at 35 µM”, the inhibition was 86.5% (active).
Same read-out and setting: the result for `COc1ccc(C)cc1Nc1nc(C)nc2c1oc1ccccc12` reads -11.2% (inactive); that for `CCOc1ccc(NC(=O)CC(Cc2ccc(Cl)cc2)C(=O)O)cc1` (stereo unspecified), -6.5% (inactive).
